The source of these data is PubChem BioAssay (NCATS).

Test [1] concerns NIH3T3. Put plainly: Cytotoxic Profiling of Annotated Libraries Using Quantitative High-Throughput Screening (AID 1296008). Also: nearly all actives have a fitted effect of over 60% in size. Also: potency is read from the fitted curve at half-maximal effect. The settings on record: Five cell lines viability, CellTiter-Glo ATP luminescence, 48-72 h; max response: stronger effect = lower value. In a few lines:
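Compounds were pin-transferred onto cells and incubated 48 or 72 hr at 37 degree Celsius, 95% humidity. CellTiter-Glo was added, plates sat 10 min at room temperature, then ATP-coupled luminescence was imaged as the viability read-out.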
(In ATP-based viability assays light output follows the ATP content of the culture.)

Another test relates to HACAT. Put plainly: qHTS assay to identify novel small-molecules to repurpose for Merkel cell carcinoma treatment (AID 1296009). Also: nearly all actives have a fitted effect of over 60% in size. Also: potency is read from the fitted curve at half-maximal effect. The conditions noted are these: MCC and control cell lines, CellTiter-Glo viability, 72 h; at 44.8 µM (top of the series) unless noted. In a few lines:
(§1)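 qHTS format: cells treated with library compounds in DMSO across 8 (NPC) or 11 (MIPE) concentrations. Readout after 72 hr at 37 degree celsius was CellTiter-Glo luminescence.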
(In general: Quantitative high-throughput screening tests each substance at several concentrations.)

Test [2] relates to HEK293T. The test is described as above. The conditions noted are these: MCC and control cell lines, CellTiter-Glo viability, 72 h; at 44.8 µM (top of the series). The method, boiled down: as §1
A further test has as its system MCC-13. The description is as above. The conditions noted are these: MCC and control cell lines, CellTiter-Glo viability, 72 h; series mostly up to 46 µM. In a few lines: as §1
The subject of the next test is MCC-26. The test is described as above. The conditions noted are these: MCC and control cell lines, CellTiter-Glo viability, 72 h; series mostly up to 46 µM. The method, boiled down: as §1
Another test concerns MKL-1. The description is as above. The settings on record: MCC and control cell lines, CellTiter-Glo viability, 72 h; series mostly up to 46 µM. The method, boiled down: as §1
The subject of another test is MKL-2. The test is described as above. The settings on record: MCC and control cell lines, CellTiter-Glo viability, 72 h; series mostly up to 46 µM. In a few lines:
as §1

In test [3] the test system is NIH3T3. The description is as above. The conditions noted are these: MCC and control cell lines, CellTiter-Glo viability, 72 h; at 44.8 µM (top of the series) unless noted. The method, boiled down:
as §1

In a further test the test system is UISO. The test is described as above. The settings on record: MCC and control cell lines, CellTiter-Glo viability, 72 h; series mostly up to 46 µM. In a few lines: as §1
The next test deals with WaGa. The description is as above. The conditions noted are these: MCC and control cell lines, CellTiter-Glo viability, 72 h; series mostly up to 46 µM. In a few lines: as §1
The subject of a further test is C33A. The experiment in a line: Primary qHTS to identify gynecologic anti-cancer compounds using libraries of approved drugs and bioactive compounds (AID 1345084). Also: nearly all actives have a fitted effect of over 55% in size. The conditions noted are these: Gynecologic cancer cell panel viability, ATPlite luminescence, 48 h; series mostly up to 57.5 µM. The method, boiled down: (§2)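 Cells, 1,000 per well, were allowed to settle for 16 h at 37 C before compound addition. Five concentrations were tested for 48 h, and viability was read by ATPlite luminescence after 15 min at room temperature.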

A further test deals with CASKI. Described as above. The conditions noted are these: Gynecologic cancer cell panel viability, ATPlite luminescence, 48 h; series mostly up to 57.5 µM. The method, boiled down: as §2
The next test deals with Es-2. Described as above. The settings on record: Gynecologic cancer cell panel viability, ATPlite luminescence, 48 h; series mostly up to 57.5 µM. In a few lines:
as §2

The next test deals with HeLa. The description is as above. The conditions noted are these: Gynecologic cancer cell panel viability, ATPlite luminescence, 48 h; series mostly up to 57.5 µM. The method, boiled down: as §2
Test [4] relates to Hek293T. The description is as above. The settings on record: Gynecologic cancer cell panel viability, ATPlite luminescence, 48 h, control line for the selectivity index; series mostly up to 57.5 µM. In a few lines:
as §2

The next test has as its system JEG-3. The test is described as above. The conditions noted are these: Gynecologic cancer cell panel viability, ATPlite luminescence, 48 h; series mostly up to 57.5 µM. The method, boiled down:
as §2

A further test has as its system OV90. The description is as above. The conditions noted are these: Gynecologic cancer cell panel viability, ATPlite luminescence, 48 h; series mostly up to 57.5 µM. In a few lines: as §2
The subject of the next test is PA-1. Described as above. The settings on record: Gynecologic cancer cell panel viability, ATPlite luminescence, 48 h; series mostly up to 57.5 µM. In a few lines: as §2
The subject of the next test is SKOV3. The description is as above. The conditions noted are these: Gynecologic cancer cell panel viability, ATPlite luminescence, 48 h; series mostly up to 57.5 µM. The method, boiled down: as §2
The subject of the next test is CAOV3. The test is described as above. The conditions noted are these: Gynecologic cancer cell panel viability, ATPlite luminescence, 48 h; series mostly up to 57.5 µM. The method, boiled down:
as §2

Inconclusive results are not listed. A number with no mark means an inactive call. Activity calls are given as the source filed them. Calls follow the shape of the dose curve; as a rule, active = well fitted curve in the direction sought with a large enough effect; inconclusive = small, poorly fitted or top-dose-only effect, or another doubt; inactive = no such curve, though single readings can be large; an effect the other way counts as inactive or inconclusive.
% is scaled to controls: 0 for no effect and ±100 for the full control effect.

As for `CCc1ccc(CCOc2ccc(CC3SC(=O)NC3=O)cc2)nc1` (stereo unspecified), in the test with NIH3T3 [1], the max response is 0.801%. The compound was called inactive with NIH3T3 [1], in the test with HACAT, in the test on HEK293T [2] and in the test with NIH3T3 [3]. Further, the Potency result in the test on MCC-13, with MCC-26, in the test with MKL-1, with MKL-2, in the test with UISO and in the test with WaGa was “inactive” each time. Further, the Potency entry in the test on C33A, in the test with CASKI, in the test with Es-2, in the test with HeLa, in the test with Hek293T [4] and in the test on JEG-3 was “inactive” each time. Moreover, the Potency entry in the test with OV90, in the test on PA-1 and in the test on SKOV3 was “inactive” throughout.
Take `CC(C)NCC(O)COc1ccc(COCCOC(C)C)cc1` (stereo unspecified): in the test with NIH3T3 [1], the max response is 4.85%. Further, the compound was classed as inactive in the test on NIH3T3 [1], with HACAT and in the test on NIH3T3 [3]. The Potency entry in the test with MCC-13, with MCC-26, with MKL-1, in the test on MKL-2, in the test with UISO and in the test with WaGa was “inactive” each time. Moreover, the Potency entry with C33A, in the test on CASKI, with Es-2, in the test on HeLa, in the test on Hek293T [4] and in the test with JEG-3 was “inactive” each time. Besides, the Potency result in the test with OV90, in the test on PA-1 and in the test on SKOV3 was “inactive” in each case.
Take `COc1ccc(-c2ccc3c(N4CCOC[C@H]4C)nc(N4CCOC[C@H]4C)nc3n2)cc1CO`: the Potency in the test with NIH3T3 [1] is 0.0662 µM (active).
As for `Oc1cccc(-c2nc(N3CCOCC3)c3oc4ncccc4c3n2)c1`, in the test on NIH3T3 [1], the Potency was 0.762 µM (active).
For `CC(C=CC1=C(C)CCCC1(C)C)=CC=CC(C)=CC(=O)O`, the max response with NIH3T3 [1] was -0.0926%. Further, the call with NIH3T3 [1], with HACAT, in the test on HEK293T [2] and with NIH3T3 [3] was inactive. The Potency result in the test on MCC-13, in the test with MCC-26, in the test on MKL-1, in the test on MKL-2, in the test with UISO and with WaGa was “inactive” each time.
For `CN[C@@H](C)C(=O)N[C@H]1CCCC[C@H]2CC[C@@H](C(=O)N[C@@H](c3ccccc3)c3cn(CCCCc4ccc(CCCCn5cc([C@@H](NC(=O)[C@@H]6CC[C@@H]7CCCC[C@H](NC(=O)[C@H](C)NC)C(=O)N76)c6ccccc6)nn5)cc4)nn3)N2C1=O`, the outcome in the test with NIH3T3 [1], in the test on HACAT, in the test with HEK293T [2] and in the test with NIH3T3 [3] was inactive. The Potency entry in the test on MCC-13 and in the test on MCC-26 was “inactive” each time. Further, the Potency is 23.5 µM (active) in the test with MKL-1 and 9.35 µM (active) in the test with MKL-2.
In the case of `Cc1[nH]c(=O)c(C#N)cc1-c1ccncc1`, in the test on NIH3T3 [1], the max response is 0.936%. Further, the outcome in the test with NIH3T3 [1], with HEK293T [2] and with NIH3T3 [3] was inactive. For the same compound, the Potency entry in the test with MCC-13, with MKL-1, in the test on MKL-2, in the test on UISO, with WaGa and with C33A was “inactive” each time. Besides, the Potency result in the test with CAOV3, in the test on CASKI, in the test on Es-2, in the test with HeLa, in the test with Hek293T [4] and in the test on JEG-3 was “inactive” throughout. The Potency result in the test with OV90, in the test with PA-1 and with SKOV3 was “inactive” in each case.
On to `CNC(=O)c1ccc(C)c(-n2c(C)cc(OCc3ccc(F)cc3F)c(Br)c2=O)c1`, for which the max response with NIH3T3 [1] was 2.56%. Further, the compound was classed as inactive in the test with NIH3T3 [1], in the test with HACAT and in the test on NIH3T3 [3]. Moreover, the Potency result in the test with MCC-13, with MCC-26, in the test with MKL-1, in the test on C33A, with CAOV3 and in the test with CASKI was “inactive” in each case. Moreover, the Potency entry in the test on Es-2, in the test with HeLa, in the test with Hek293T [4], in the test with JEG-3, in the test with OV90 and in the test with PA-1 was “inactive” each time. The Potency result with SKOV3 is “inactive”.
Regarding `OC(CCN1CCCCC1)(c1ccccc1)C1CC2C=CC1C2` (stereo unspecified), the result in the test with NIH3T3 [1], in the test on HACAT, with HEK293T [2] and in the test with NIH3T3 [3] was inactive. Also, the Potency entry in the test on MCC-13, in the test with MCC-26, with MKL-1, in the test on MKL-2, in the test on UISO and with WaGa was “inactive” throughout. Besides, the Potency result in the test on C33A, with CAOV3, with CASKI, with Es-2, with HeLa and with Hek293T [4] was “inactive” each time. Also, the Potency entry with JEG-3, in the test with OV90, in the test with PA-1 and with SKOV3 was “inactive” throughout.
